Experimental data as given in PubChem BioAssay.
Activity calls are given as the source filed them.

Columns and labels:
[1] = binders of probe aFSTL3 on microarray, primary screen, stem cell growth factor project, biochemical, small-molecule microarray, fluorescence 635/667 (AID 1064); conditions: higher = more signal;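 note: measures binding of the biotinylated anti-FSTL3 antibody to printed compounds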
[2] = binders from COS7 lysate, DM2A8 probe, primary screen, torsin A project, cell lysate, small-molecule microarray, fluorescence 635/667 (AID 1065); conditions: higher = more signal, COS7 lysate expressing mutant human TOR1A
[3] = binders of probe aFGF2 on microarray, primary screen, stem cell growth factor project, biochemical, small-molecule microarray, fluorescence 635/667 (AID 1067); conditions: higher = more signal;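 note: measures binding of biotinylated aFGF2 protein to printed compounds on slides; z-score merges feature fluorescence and signal-to-noise across triplicate slides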
[4] = binders of probe aFGF10 on microarray, primary screen, stem cell growth factor project, biochemical, small-molecule microarray, fluorescence 635/667 (AID 1071); conditions: higher = more signal;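 note: score merges 667 nm spot intensity and signal to noise from triplicate slides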
[5] = molecular target: Neurogenic locus notch homolog protein 2 (Homo sapiens) (UniProt Q04721); assay: Notch2 binders on small-molecule microarrays, primary screen, biochemical, small-molecule microarray, 635 nm fluorescence, stem cell growth factors (AID 1073); conditions: Notch2 binding, higher = more signal
Sequence of Neurogenic locus notch homolog protein 2 (Homo sapiens) (Q04721 whole entry, looked up, canonical isoform): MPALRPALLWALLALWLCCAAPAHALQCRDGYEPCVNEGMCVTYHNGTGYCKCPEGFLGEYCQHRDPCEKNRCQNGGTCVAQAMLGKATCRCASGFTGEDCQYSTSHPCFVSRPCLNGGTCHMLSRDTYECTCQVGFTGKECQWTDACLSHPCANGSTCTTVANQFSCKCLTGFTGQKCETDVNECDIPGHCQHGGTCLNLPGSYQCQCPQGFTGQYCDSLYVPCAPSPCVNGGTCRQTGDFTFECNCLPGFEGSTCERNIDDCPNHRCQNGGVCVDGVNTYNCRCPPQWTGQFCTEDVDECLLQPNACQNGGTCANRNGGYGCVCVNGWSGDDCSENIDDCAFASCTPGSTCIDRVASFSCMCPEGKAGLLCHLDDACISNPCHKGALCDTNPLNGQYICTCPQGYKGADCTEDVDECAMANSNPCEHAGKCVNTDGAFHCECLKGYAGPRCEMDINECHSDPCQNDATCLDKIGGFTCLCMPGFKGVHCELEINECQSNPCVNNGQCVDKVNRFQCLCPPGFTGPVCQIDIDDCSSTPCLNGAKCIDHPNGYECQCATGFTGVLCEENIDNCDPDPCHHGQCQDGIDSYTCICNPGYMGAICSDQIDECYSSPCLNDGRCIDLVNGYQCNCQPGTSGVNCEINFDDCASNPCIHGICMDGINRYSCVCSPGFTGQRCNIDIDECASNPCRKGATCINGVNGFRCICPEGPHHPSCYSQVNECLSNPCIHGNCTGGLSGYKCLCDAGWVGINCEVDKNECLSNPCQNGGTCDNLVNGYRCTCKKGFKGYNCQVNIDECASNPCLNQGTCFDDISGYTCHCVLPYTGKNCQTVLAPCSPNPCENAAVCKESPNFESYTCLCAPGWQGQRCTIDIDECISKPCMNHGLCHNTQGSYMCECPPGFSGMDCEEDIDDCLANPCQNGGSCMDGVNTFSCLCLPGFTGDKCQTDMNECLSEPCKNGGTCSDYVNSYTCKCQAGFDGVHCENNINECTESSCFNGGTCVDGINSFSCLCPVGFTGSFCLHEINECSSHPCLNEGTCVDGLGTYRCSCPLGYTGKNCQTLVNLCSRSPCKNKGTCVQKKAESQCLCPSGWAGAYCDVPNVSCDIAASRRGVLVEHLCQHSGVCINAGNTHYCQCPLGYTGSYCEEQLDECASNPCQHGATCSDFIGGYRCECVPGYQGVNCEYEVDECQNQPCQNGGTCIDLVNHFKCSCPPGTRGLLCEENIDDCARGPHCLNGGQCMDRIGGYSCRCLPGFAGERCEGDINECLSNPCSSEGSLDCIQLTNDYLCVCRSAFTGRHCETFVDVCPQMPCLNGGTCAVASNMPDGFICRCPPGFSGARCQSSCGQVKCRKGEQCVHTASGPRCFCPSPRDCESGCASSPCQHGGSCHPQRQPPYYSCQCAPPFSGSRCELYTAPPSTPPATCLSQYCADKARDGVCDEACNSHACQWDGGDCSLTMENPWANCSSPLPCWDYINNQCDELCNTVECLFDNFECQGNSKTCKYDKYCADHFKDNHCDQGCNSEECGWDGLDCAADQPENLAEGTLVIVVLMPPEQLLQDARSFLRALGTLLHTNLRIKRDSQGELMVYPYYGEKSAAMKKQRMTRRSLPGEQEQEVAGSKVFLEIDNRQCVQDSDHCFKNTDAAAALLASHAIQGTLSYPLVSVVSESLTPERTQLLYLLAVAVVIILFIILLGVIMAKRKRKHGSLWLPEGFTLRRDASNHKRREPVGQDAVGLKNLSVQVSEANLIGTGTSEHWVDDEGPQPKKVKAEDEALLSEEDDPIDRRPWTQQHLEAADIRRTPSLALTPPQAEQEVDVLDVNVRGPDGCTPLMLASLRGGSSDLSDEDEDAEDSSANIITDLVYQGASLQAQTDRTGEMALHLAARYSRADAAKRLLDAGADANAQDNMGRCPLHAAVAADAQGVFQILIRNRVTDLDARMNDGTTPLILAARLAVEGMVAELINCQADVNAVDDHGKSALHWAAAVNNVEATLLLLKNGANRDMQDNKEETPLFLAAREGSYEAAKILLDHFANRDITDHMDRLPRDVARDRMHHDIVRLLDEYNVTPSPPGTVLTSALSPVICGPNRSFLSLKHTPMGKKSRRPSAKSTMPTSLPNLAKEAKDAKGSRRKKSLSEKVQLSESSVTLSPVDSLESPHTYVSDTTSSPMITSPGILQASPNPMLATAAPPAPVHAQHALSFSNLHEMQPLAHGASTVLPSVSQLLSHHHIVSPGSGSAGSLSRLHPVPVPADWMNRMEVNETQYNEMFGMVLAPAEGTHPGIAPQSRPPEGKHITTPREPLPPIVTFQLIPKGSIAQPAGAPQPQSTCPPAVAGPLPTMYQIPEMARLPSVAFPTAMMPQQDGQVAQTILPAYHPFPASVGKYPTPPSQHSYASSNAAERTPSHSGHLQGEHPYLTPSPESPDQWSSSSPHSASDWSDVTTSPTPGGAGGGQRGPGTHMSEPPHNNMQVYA

[6] = molecular target: Pro-neuregulin-1, membrane-bound isoform (Homo sapiens) (UniProt Q02297); assay: NRG1 binders on small-molecule microarrays, primary screen, psychiatric disease protein project, biochemical, small-molecule microarray, fluorescence 635/667 (AID 1075); conditions: NRG1 binding, 635 nm fluorescence, higher = more signal;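 note: score combines 667 nm spot fluorescence with signal to noise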
Sequence of Pro-neuregulin-1, membrane-bound isoform (Homo sapiens) (Q02297 whole entry, looked up, the tested form may be a part, canonical isoform): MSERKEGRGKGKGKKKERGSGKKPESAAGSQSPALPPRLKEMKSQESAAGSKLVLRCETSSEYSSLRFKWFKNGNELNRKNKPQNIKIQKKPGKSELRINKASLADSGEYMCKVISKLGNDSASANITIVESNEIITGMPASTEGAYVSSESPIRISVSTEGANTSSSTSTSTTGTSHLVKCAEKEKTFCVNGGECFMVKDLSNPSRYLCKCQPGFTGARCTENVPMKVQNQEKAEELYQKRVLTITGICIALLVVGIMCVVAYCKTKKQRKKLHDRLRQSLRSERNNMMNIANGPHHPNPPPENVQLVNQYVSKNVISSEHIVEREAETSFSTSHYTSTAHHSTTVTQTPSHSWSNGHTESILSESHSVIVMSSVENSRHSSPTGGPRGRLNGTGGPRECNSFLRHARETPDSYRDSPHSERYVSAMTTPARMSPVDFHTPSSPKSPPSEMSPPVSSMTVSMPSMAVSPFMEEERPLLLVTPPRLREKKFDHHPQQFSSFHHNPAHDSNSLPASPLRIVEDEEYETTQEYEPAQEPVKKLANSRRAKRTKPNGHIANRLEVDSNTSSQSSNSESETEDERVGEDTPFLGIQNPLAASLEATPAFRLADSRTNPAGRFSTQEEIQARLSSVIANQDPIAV

[7] = test system: Neuregulin-1 EGF-like domain; assay: binders of neuregulin-1 EGF-like domain, primary screen, biochemical, small-molecule microarray, 635 nm fluorescence (AID 1081); conditions: small-molecule microarray binding, higher = more signal;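 note: binding of the protein to compounds printed on small-molecule microarray slides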
[8] = FRG1 promoter luciferase signal modulators, primary screen, FRG1 inhibition for FSHD, cell-based, C2C12 myotubes, firefly/Renilla luciferase, luminescence (AID 1084); conditions: higher = more signal, called active from +8 up or from −8 down
[9] = binders of probe aFST on microarray, primary screen, stem cell growth factor project, biochemical, small-molecule microarray, fluorescence 635/667 (AID 1086); conditions: higher = more signal;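 note: score merges 667 nm fluorescence with signal-to-noise of each printed compound spot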
[10] = binders of probe aHhip on microarray, primary screen, stem cell growth factor project, biochemical, small-molecule microarray, fluorescence 635/667 (AID 1087); conditions: higher = more signal;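 note: score merges spot fluorescence at 667nm with spot signal to noise ratio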

Row | Compound | composite z-score [1] | composite z-score [2] | composite z-score [3] | composite z-score [4] | composite z-score [5] | composite z-score [6] | composite z-score [7] | z-score [8] | composite z-score [9] | composite z-score [10]
1 | COCCOC(=O)N1C(=O)[C@@]2(c3cc(C#Cc4ccc(OC)cc4)ccc31)[C@H](C(N)=O)[C@H]1C(=O)O[C@H](c3ccccc3)[C@H](c3ccccc3)N1[C@@H]2c1ccccc1OCCO | 0.214 | 2.16 | 0.0918 | 1.11 | 1.53 | 1.64 | 1.27 | -1.26 (inactive) | 0.433 | 0.0431
2 | [N-]=[N+]=NCc1ccccc1[C@@H]1OC(c2ccc(OCCCO)cc2)=N[C@]1(Cc1ccccc1N=[N+]=[N-])C(=O)N1CCOCC1 | 0.36 | 0.485 | 0.321 | 0.636 | 1.66 | 1.77 | 1.1 | -0.825 (inactive) | 1.08 | -0.0994
3 | C=C(/C(=C/C[C@@H](OC(C)=O)c1ccc(OCCO)cc1)c1cnc2ccccc2c1)C(C)C | -0.0854 | 0.769 | -0.073 | 0.164 | 0.205 | 0.213 | 0.946 | -1.06 (inactive) | 0.142 | -0.0645
4 | COCCOC(=O)N1C(=O)[C@@]2(c3cc(C#CC4=CCCCC4)ccc31)[C@H](C(=O)N1CCc3cc(OC)c(OC)cc3C1)[C@H]1C(=O)O[C@H](c3ccccc3)[C@H](c3ccccc3)N1[C@@H]2c1ccc(OCCO)cc1 | -0.137 | 0.492 | -0.0094 | 0.599 | 1.1 | 0.101 | 1.21 | 0.235 (inactive) | 0.533 | -0.0121
5 | CC(C)(C)C(=O)N[C@@H](c1ccc(Cl)cc1)[C@]1(C)C[C@H]1C1CCCCC1 | 1.05 | 0.845 | 0.282 | 0.57 | 1.51 | 2.09 | 1.19 | -1.52 (inactive) | 1.47 | 0.0053
6 | COC(=O)[C@@]1(Cc2ccc(OC)cc2)[C@H]2c3cc(C(=O)N4CCCC4)n(Cc4ccsc4Br)c3C[C@H]2CN1C(=O)c1ccccc1 | 0.588 | -0.594 | -0.1 | 0.188 | 1.6 | 1.68 | 1.08 | 3.4 (inactive) | 1.37 | -0.367
7 | [N-]=[N+]=NCc1ccccc1C[C@]1(C(=O)O)N=C(c2ccc(OCCCO)cc2)O[C@H]1c1ccccc1N=[N+]=[N-] | -0.146 | 0.268 | -0.0004 | 0.833 | 1.52 | 1.78 | 1.25 | -1.47 (inactive) | 0.921 | 0.138
8 | CC(C)(C)OC(=O)CC[C@@]1(C(=O)NCC(O)CO)N=C(c2ccc(OCCCO)cc2)O[C@@H]1c1ccccc1N=[N+]=[N-] (stereo not given in full) | 0.119 | 1.11 | 0.0599 | 0.559 | 1.2 | 1.97 | 1.17 | 2.43 (inactive) | 0.552 | -0.0618
9 | CCCCN1CC=CC23O[C@@H]4C=CCOC(=O)[C@@H]4[C@H]2C(=O)N(CCCCCO)[C@@H]3C1=O (stereo not given in full) | 0.219 | -0.726 | -0.187 | -0.32 | -0.661 | 0.967 | 1.34 | -0.333 (inactive) | -0.603 | -0.21
10 | CC(=O)NCCCC[C@@H]1NC(=O)[C@@H]2C[C@H](C(=O)NCCCCN(C)C)[C@H](c3cccc(OCCO)c3)N2C1=O | 0.123 | 0.537 | -0.108 | -0.107 | -0.569 | -0.283 | 1.12 | 3.26 (inactive) | 0.571 | -0.236
11 | COc1ccc(C(=O)Nc2ccc(CN3C(=O)[C@@]4(O[C@@H](CC(=O)N5CCC[C@H]5CO)[C@H]([Si](C)(C)c5ccc(OC)cc5)[C@H]4C)c4ccccc43)cc2)cc1 | -0.172 | 0.195 | -0.0202 | 0.577 | 1.47 | 1.3 | 1.16 | -4.05 (inactive) | 0.543 | 0.176
12 | CC1(C)[C@@H]2CC(C(O)C3C=CC4C(=O)N(c5ccccc5)C(=O)C4N3Nc3ccccc3)=C[C@H]1C2 (stereo not given in full) | 0.11 | -0.6 | 0.062 | 0.45 | 1.03 | 1.15 | 0.886 | -0.559 (inactive) | 0.889 | 0.142
13 | COC(=O)[C@@]1(Cc2ccccc2)[C@H]2c3cc(C(=O)N4CCCC4)n(Cc4cccc5ccccc45)c3C[C@H]2CN1C(=O)c1ccccc1 | 1.79 | 0.0848 | 0.705 | 0.913 | 1.63 | 1.49 | 1.21 | -0.165 (inactive) | 2.03 | 0.869
14 | C=CC[C@]1(C(=O)NCCCOC)N=C(c2ccc(OCCCO)cc2)O[C@H]1c1ccccc1N=[N+]=[N-] | 0.149 | -0.0693 | 0.119 | 0.751 | 1.39 | 0.94 | 0.989 | 0.665 (inactive) | 1.18 | -0.192
